Rows were chosen to be rich in hits. Some 11% of all compounds tested hit in one or more screens of this group.
HP1b chromo inh = HP1-beta chromodomain-methylated histone interaction inhibition; P83916; AlphaScreen HP1-beta / biotin-H3K9me3 peptide binding; Potency, µM (titrated, usually from 114 µM), for inactives: at the highest dose activity change, negative = inhibition, hits mostly inhibitors; actives 0.56% (n = 390,000); AID 540317; also: nearly all actives have a fitted effect of over 70% in size
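AlphaScreen: HP1-beta (50 nM) preformed 30 min with biotin-H3(1-18)K9me3 peptide (50 nM) in PBS pH 7.4, 0.01% Tween-20. Compound added for 30 min at RT, then streptavidin donor/nickel chelate acceptor beads (10 ug/mL) for 30 min.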
G9a inh = inhibitors of human histone lysine methyltransferase G9a; actives 8.8% (n = 350,000); G9a H3K9 monomethylation, AlphaScreen, 2 h; Potency, µM (top dose mostly 102 µM), for inactives: at the top dose activity, negative = inhibition, hits mostly inhibitors; Q96KQ7; also: % is scaled to controls: 0 for no effect and ±100 for the full control effect; nearly all actives have a fitted effect of over 75% in size
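G9a (20 nM) was preincubated 15 min with compound, then reacted 2 h at room temperature with 500 nM biotin-H3K9 peptide and 20 µM SAM. Monomethyl-H3K9 detected by AlphaScreen using anti-H3K9me1 antibody.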
VDR inh = blocks the human vitamin D receptor | P11473 | VDR-SRC2-3 peptide fluorescence polarization, 2 h | Potency, µM, for inactives: max response, negative = inhibition, actives largely listed as inhibitors | actives 0.93% (n = 400,000) | AID 504847; also: % is scaled to controls: 0 for no effect and ±100 for the full control effect
Target sequence (P11473 whole entry, looked up): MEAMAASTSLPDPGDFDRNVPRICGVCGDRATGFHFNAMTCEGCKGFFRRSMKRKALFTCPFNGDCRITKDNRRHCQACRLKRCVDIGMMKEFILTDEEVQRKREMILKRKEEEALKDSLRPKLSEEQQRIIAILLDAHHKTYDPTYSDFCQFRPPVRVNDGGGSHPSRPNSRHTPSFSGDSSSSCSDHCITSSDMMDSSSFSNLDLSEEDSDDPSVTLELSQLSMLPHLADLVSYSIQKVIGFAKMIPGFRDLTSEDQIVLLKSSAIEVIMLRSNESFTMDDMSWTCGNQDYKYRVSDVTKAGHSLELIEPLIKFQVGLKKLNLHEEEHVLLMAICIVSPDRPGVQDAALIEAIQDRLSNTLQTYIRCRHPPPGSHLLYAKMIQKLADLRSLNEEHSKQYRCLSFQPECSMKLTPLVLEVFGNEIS
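Compounds are added to VDR with labelled SRC2-3 coactivator peptide and held 2 h at room temperature. Inhibition of the VDR–peptide interaction is then read as a change in fluorescence polarization.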
JMJD2A Tudor inh = inhibitors of human JMJD2A Tudor domain; AlphaScreen JMJD2A-Tudor / H3K4me3 peptide binding; Potency, µM (titrated, usually from 114 µM), inactives show at the top dose activity change, negative = inhibition, most hits filed as inhibitors; actives 4.4% (n = 390,000); AID 504339; also: % is scaled to controls: 0 for no effect and ±100 for the full control effect; nearly all actives have a fitted effect of over 50% in size
BAZ2B block = blocks human BAZ2B; Q9UIF8; actives 4.4% (n = 360,000); AlphaScreen BAZ2B-H3K14Ac peptide displacement; Potency, µM (doses to about 114 µM), for inactives: at the top dose activity change, negative = inhibition, usual class: inhibitors; also: % is scaled to controls: 0 for no effect and ±100 for the full control effect; nearly all actives have a fitted effect of over 60% in size
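Complex of BAZ2B and biotin-H3K14Ac (50 nM apiece) forms over 30 min at RT, then faces library compounds up to 110 uM for another 30 min; AlphaScreen beads added, 20 min dark incubation, luminescence read.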
PLK1 PBD block = blocks phosphopeptide binding to human PLK1 polo-box domain; P53350; Plk1 PBD binding of FITC phosphopeptide, fluorescence polarization; Potency, µM, inactives show max response, negative = inhibition, hits mostly inhibitors; actives 2.8% (n = 360,000); AID 720504; also: series mostly up to about 57 µM; % is scaled to controls: 0 for no effect and ±100 for the full control effect; nearly all actives have a fitted effect of over 65% in size
The depositor's hits bear a star; i = inactive; ? = inconclusive; . = no result given; [ ] = remark or other dose. Calls follow the shape of the dose curve; as a rule, active = well fitted curve in the direction sought with a large enough effect; inconclusive = small, poorly fitted or top-dose-only effect, or another doubt; inactive = no such curve, though single readings can be large; an effect the other way counts as inactive or inconclusive. Potency is read from the fitted curve at half-maximal effect.

SMILES | HP1b chromo inh | G9a inh | VDR inh | JMJD2A Tudor inh | BAZ2B block | PLK1 PBD block
Cc1ccc(S(=O)(=O)CCC(=O)c2ccc(O)cc2O)cc1 | 62.8% | 39.8µM* | ? | -22.2% | 9.4% | ?
CN(C)S(=O)(=O)c1cccc(NC(=O)c2ccc(N3CCOCC3)c([N+](=O)[O-])c2)c1 | -5.1% | 50.1µM* | -11.2% | -32.9% | ? | -3.5%
O=C(NCc1cccc(Cl)c1)NCc1cccc(Cl)c1 | 6.8% | 6.2%[59 µM] | 6.5% | -9.0% | -3.8% | -3.2%
CCOc1cc(/C=N/n2c(COc3ccccc3)n[nH]c2=S)ccc1O | 24.0% | 4.47µM* | -11.6% | ? | -16.7% | -8.4%
CC(O)CN(Cc1cccc(Cl)c1)CC(C)O (stereo not drawn) | -25.1% | ? | -9.8% | 3.55µM* | 56.2µM* | -0.7%
Cn1c(C=O)c(C#Cc2ccccc2)c2ccccc21 | i | -4.2%[0.501 µM] | -12.5% | 412.4% | 419.7% | -2.0%
COC(=O)C1=C(C(=O)OC)SC(=C2C(=S)C(C)(C)N(C(=O)C3CC3)c3ccccc32)S1 | 7.08µM* | 1.58µM* | -4.3% | 6.31µM* | 8.91µM* | -12.2%
CC1=NCC(C)c2c1[nH]c1ccccc21 (stereo not drawn) | ? | 12.6µM* | -14.1% | ? | ? | -7.3%
Cn1cccc1CC(=O)NNC(=O)Nc1ccccc1F | 30.9% | -3.1%[12.7 µM] | -19.7% | -13.5% | -7.1% | -3.8%
COc1ccc(CNc2nc(NCc3ccc(OC)cc3)n(C(=O)c3ccccc3[N+](=O)[O-])n2)cc1 | 12.1% | 6.31µM* | 12.2% | ? | -1.0% | -9.8%
Nc1nnc(CSCc2ccc(Cl)cc2Cl)s1 | 8.7% | ? | -26.5% | -4.3% | 3.8% | 18.9µM*
Oc1ccc(/C=N/Nc2ccc(C(F)(F)F)cn2)cc1 | 34.1% | 0.5% | 13.5% | -12.4% | -16.5% | 7.5%
C#CCOCCOCCOCCNc1nc(N2CCN(C(=O)[C@H](CCC(=O)O)n3cc(C(N)CO)nn3)CC2)nc(N2CCN(C(=O)[C@H](Cc3cc4ccccc4[nH]3)n3cc(C(N)[C@H](C)CC)nn3)CC2)n1 (stereo partly drawn) | 13.2% | -0.7%[12.7 µM] | -4.3% | 44.7µM* | 50.1µM* | -4.1%
Cc1oc(-c2cccc(Cl)c2)nc1CN1CCC(C(=O)NC2CC2)CC1 | -19.4% | 11.5%[59 µM] | -26.9% | -21.9% | 1.3% | 21.2µM*
CS(=O)(=O)N1CCN(c2ccc(NC(=S)NC(=O)c3ccc4c(c3)OCO4)cc2)CC1 | 27.7% | ? | -8.9% | -22.4% | -0.7% | 3.6%
CNC(=O)c1c(NC(=O)c2ccc(S(=O)(=O)N3CCCC(C)C3)cc2)sc2c1CCC2 (stereo not drawn) | 6.0%[57 µM] | 0.5%[59 µM] | 3.0% | -26.5% | -7.1% | .
Nc1nc2ccccc2cc1C(=O)NCCCCc1ccccc1 | . | . | . | . | . | -0.2%
COc1ccccc1N1C(=O)[C@@H]2[C@H](C1=O)[C@H](C(=O)c1ccc(OC(C)=O)cc1)N1N=CC=C[C@@H]21 | 21.8% | 5.01µM* | -2.3% | -32.3% | -31.2% | ?
COc1cccc(-c2ccc3c(N)c(C(=O)c4ccc(Cl)cc4)sc3n2)c1 | 65.1% | 13.2%[59 µM] | -11.1% | 4.8% | 3.0% | .
O=C(C1=C[C@@H]2[C@H]3C(=O)N(c4ccccc4)C(=O)[C@H]3[C@@H](C(=O)c3ccc(Cl)cc3)N2C=C1)c1ccccc1 | . | 11.2µM* | . | . | ? | .
c1coc(CSSCc2ccco2)c1 | ? | 20.2%[2.33 µM] | 22.4µM* | 56.2µM* | -4.0% | 11.9µM*
CN(C)c1nc(N2CCOCC2)nc(N(c2ccccc2)c2ccccc2)n1 | 32.8% | ? | -5.6% | -2.9% | -4.1% | 2.8%
Cc1ccc(S(=O)(=O)N2CCOCC2)cc1NC(=O)CSc1ccccn1 | 10.7% | ? | -3.9% | -11.6% | -19.4% | 29.9µM*
CCc1cccc2c(-c3ccccc3)nc(SCC(=O)Nc3ccccc3)nc12 | 25.9% | -1.2%[59 µM] | 7.9% | -17.3% | -1.9% | .
CCOC(=O)[C@]12CCCC=C1N(Cc1ccccc1)C(=O)[C@H](CC(=O)NCC13CC4CC(CC(C4)C1)C3)C2 | . | . | . | . | . | -12.3%
Cc1ccccc1Nc1nnc(SCC(=O)Nc2ccccc2[N+](=O)[O-])s1 | ? | 44.7µM* | -16.7% | ? | ? | -21.0%
O=C(Nc1ccc(N2CCCC2)c(Cl)c1)c1ccccc1F | . | . | . | . | . | -2.4%
CC1=CC(C)(C)N(C(=O)CSc2nnc(N)s2)c2cc(C)c(C)cc21 | 27.6% | 74.4%[59 µM] | 11.2% | -18.7% | -27.7% | -2.2%
